Assay outcomes: PubChem BioAssay, National Center for Advancing Translational Sciences (NCATS)
SARS PLP yeast = blocks SARS-CoV papain-like protease in a yeast assay | S. cerevisiae expressing SARS-CoV PLpro, growth rescue | Potency, µM (doses to about 32.9 µM), inactives show top-dose activity, positive = growth rescue, hits mostly activators | 330,000 compounds, 0.19% hits | AID 485353; calls by dose curve; further: 0% is about no effect; nearly all actives have a fitted effect of over 55% in size
Pf growth 48h = P. falciparum growth inhibition at 48 hours (one generation). P. falciparum luciferase growth in erythrocytes, 48 h. Potency, µM (top dose mostly 28.7 µM), for inactives: at the highest dose activity change, negative = inhibition, most hits filed as inhibitors. 310,000 compounds, 5.9% hits. AID 504832; further: on the % scale 0 is the no-effect control and ±100 the full control effect
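Compounds are pin-transferred into medium, infected erythrocytes (2% hematocrit, 0.1% parasitemia final) are added, and plates sit one parasite generation at 37 C in 5% CO2. Detection reagent is then added and luminescence measured.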
Pf growth 96h = P. falciparum growth inhibition at 96 hours; P. falciparum luciferase reporter growth, 96 h; Potency, µM (doses to about 28.7 µM), for inactives: top-dose activity change, negative = inhibition, hits mostly inhibitors; 320,000 compounds, 6.9% hits; AID 504834; further: on the % scale 0 is the no-effect control and ±100 the full control effect
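Luminescence readout: decreased luciferase signal marks inhibited growth of reporter-expressing P. falciparum in infected red cells (2% hematocrit, 0.05% parasitemia final), exposed to compound two generations (96 h, 37 C, 5% CO2).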
Sm TGR inh = S. mansoni TGR enzyme inhibition | Q962Y6 | purified TGR, DTNB reduction, TNB absorbance 405 nm | Potency, µM (series often up to 114 µM), inactives show at the highest dose activity change, negative = inhibition, hits mostly inhibitors | 360,000 compounds, 3% hits | AID 485364; further: on the % scale 0 is the no-effect control and ±100 the full control effect; nearly all actives have a fitted effect of over 60% in size
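First, TGR (20 nM dispensed) and NADPH were mixed with compound. Second, a 15 min room-temperature incubation followed. Third, further NADPH and then DTNB were added to start the reaction. Finally, TNB absorbance was monitored kinetically.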
* hit, by the source's call; ? = inconclusive; nt = no result given; [ ] = remark or other dose. In the library only some 12% were active in any assay of this set; here they are far more common. Unless noted, the call rests on the fitted dose curve; in most records, active means well fitted curve in the direction sought with a large enough effect; inconclusive means small, poorly fitted or top-dose-only effect, or another doubt; inactive means no such curve, though single readings can be large; an effect the other way counts as inactive or inconclusive. Potency means the concentration at half of the fitted maximal effect.

SMILES	SARS PLP yeast	Pf growth 48h	Pf growth 96h	Sm TGR inh
COc1ccc(-c2[nH]nc3c2C(c2ccccc2OC(=O)N2CCOCC2)C(C#N)=C(N)O3)cc1 (centres undefined)	-0.1%	?	29.7%	-25.7%
CCN(c1ccccc1)S(=O)(=O)c1ccc(C(=O)Nc2nnc(C3CC3)o2)cc1	-0.8%	9.28µM*	?	-9.1%
CCN(CC)CCOCCOC(=O)C1(c2ccccc2)CCCC1	nt	3.01µM*	3.38µM*	nt
O=C(c1cc(-c2ccccn2)nc2c(Cl)cccc12)N1CCN(S(=O)(=O)c2ccccc2)CC1	-13.7%	10.4µM*	-15.6%	-0.4%
Cc1csc(N/N=C/c2ccccc2F)n1	nt	289.5%	-22.2%	-5.7%
COc1cccc(N2CCN(C(=O)C3CCN(S(=O)(=O)c4cccc5nonc45)CC3)CC2)c1	nt	nt	nt	-6.9%
O=S(=O)(c1ccc2c(c1)oc1ccccc12)N1CCOCC1	0.2%	13.1µM*	19.8%	7.1%
N#C/C(=C\c1cccc([N+](=O)[O-])c1)C(=O)NCc1cccnc1	-20.4%	7.1%	6.57µM*	-2.5%
CCCCCOc1ccc(C(=O)CCN2CCOCC2)cc1	-9.5%	?	2.33µM*	3.98µM*
COC(=O)N1C(=O)[C@@](c2ccccc2)(C2CCCC2)N1C(=O)OC	nt	23.7%	48.9%	?
COc1cc(/C=N/NC(=O)C(Cc2c[nH]c3ccccc23)NC(=O)OCC(C)C)cc([N+](=O)[O-])c1O (centres undefined)	10.0%	-29.9%	11.7µM*	-20.2%
CCC(=O)NC(c1ccccc1Cl)c1c(O)ccc2ccccc12 (centres undefined)	0.5%	10.4µM*	-20.3%	-5.4%
Cc1cnn(-c2cc(N/N=C/c3ccccc3F)ncn2)c1	-6.1%	25.3%	13.1µM*	-7.9%
Cc1ccc(-n2c(SCC(=O)NCc3ccccc3)nc3n[nH]c(C)c3c2=N)cc1Cl	nt	nt	nt	7.7%
O=C(Nc1ccc(-c2nc3ccc(NC(=O)c4cccs4)cc3[nH]2)cc1)c1cccs1	-6.5%	2.62µM*	nt	-22.5%
NC[C@H](O)c1ccc(O)c(O)c1	nt	0.7%	1.1%	?
CCCCN(C)CCn1c(=S)[nH]c2cc(OCC)c(OCC)cc2c1=O	-0.3%	2.0%	39.5%	-11.5%
CCOC(=O)CN(C(=O)Cn1nnc(-c2ccc(C)cc2)n1)C(CC)C(=O)NC1CCCC1 (centres undefined)	-2.4%	?	nt	9.9%
CCOc1ccc(-c2[nH]nc3c2C(c2ccc4c(c2)OCO4)C(C#N)=C(N)O3)cc1OC (centres undefined)	4.3%	-16.4%	13.1µM*	-2.8%
CN1CCN(c2ccccc2NC(=O)C(Cc2ccccc2)n2cccc2)CC1 (centres undefined)	26.9%	10.4µM*	?	-1.5%
Cc1ccc(C23CC4CC(CC(CN)(C4)C2)C3)cc1	-0.7%	10.4µM*	?	10.4%
COC(=O)N1C(=O)[C@](CC(C)C)(c2ccccc2)N1C(=O)OC	-6.9%	20.8%	94.2%	7.94µM*
COc1cccc(OC)c1OCC(=O)Nc1ccc(S(=O)(=O)N2CCCC2)cc1	-1.4%	nt	nt	nt
COc1ccc(C2=C(N3CCN(c4cccc(C)c4C)CC3)c3ccccc3C2=O)cc1	nt	nt	nt	-29.9%
Cc1cc(C)c(NS(=O)(=O)c2ccc(-c3cnc(C4CC4)o3)cc2)c(C)c1	nt	nt	nt	-0.6%
SMILES	SARS PLP yeast	Pf growth 48h	Pf growth 96h	Sm TGR inh
Cc1ccc(Cn2c(SCC(C)C)nc3c2c(=O)n(C)c(=O)n3C)cc1	4.4%	3.7µM*	nt	-1.2%
CCN(CC)c1ccc(/C=N/Nc2ccccc2)c(O)c1	-4.9%	?	?	10µM*
O=C(CSc1nnc(-c2ccccc2)c(-c2ccccc2)n1)NC1CCCCC1	nt	nt	nt	-13.4%
Nc1ncnc2c1ncn2[C@@H]1O[C@H](CNC(=O)[C@@H](N)C2CCCCC2)[C@@H](O)[C@H]1O	8.4%	nt	nt	nt
CS(=O)(=O)c1ccc([C@@H](O)[C@@H](CF)NC(=O)C(Cl)Cl)cc1	nt	11.7µM*	3.29µM*	-6.0%
CC(NC(=O)C1CCCN1S(=O)(=O)c1ccccc1)c1ccccc1 (centres undefined)	13.4%	-4.4%	2.4%	30.0%
COc1ccc(C(=O)NC(=S)NC(C)C)cc1Br	18.0%	-2.9%	?	15.8µM*
Cc1ccc(C)c(NC(=O)CN2C(=O)COc3ccc(S(=O)(=O)N4CCCC4)cc32)c1	2.3%	?	24.9%	-1.9%
CCOC(=O)C1=C(COC(=O)CNC(=O)c2ccc(Cl)cc2Cl)NC(=O)NC1C (centres undefined)	-5.6%	15.8%	9.6%	2.8%
CCCSc1nc(C)cc(C)c1S(=O)(=O)c1ccccc1C	-14.0%	?	?	11.8%
COc1ccc(N(CC(=O)NCc2ccccc2)S(=O)(=O)c2c(C)n[nH]c2C)cc1	-3.0%	-8.3%	-23.6%	-8.6%
O=C1c2c(O)cccc2C(C2OC(CO)[C@@H](O)[C@H](O)[C@H]2O)c2cc(CO)cc(O)c21 (some centres undefined)	4.1%	38.1%	37.7%	39.8µM*
